Drawing on publication PMC7862700, “An all-to-all approach to the identification of sequence-specific readers for epigenetic DNA modifications on cytosine”, this text covers binding signal for eight sequences.

Experiment in all cases: DAPPL (digital affinity profiling via proximity ligation, sequencing); 10 mM Tris-HCl pH 7.5, 50 mM NaCl, 1 mM DTT, 4% glycerol, room temperature, 30 min; GST-TFs on glutathione beads, 16-mer random dsDNA library, 0.1% formaldehyde crosslink after washing; high values mean tight binding
One assay concerns the target T1, FEV (Homo sapiens, UniProt Q99581 1-238).
T1 sequence: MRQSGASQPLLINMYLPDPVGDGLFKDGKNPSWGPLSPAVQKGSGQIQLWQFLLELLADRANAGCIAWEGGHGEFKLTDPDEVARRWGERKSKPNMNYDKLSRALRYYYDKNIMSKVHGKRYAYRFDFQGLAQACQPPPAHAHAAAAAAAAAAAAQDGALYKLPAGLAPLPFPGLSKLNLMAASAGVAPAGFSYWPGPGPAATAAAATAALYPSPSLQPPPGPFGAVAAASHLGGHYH
The note with it: protein: recombinant; tags: N-terminal GST; dsDNA, one strand shown. The procedure, abridged: (§1)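 After expression in yeast as GST fusions, human transcription factors were bound to glutathione beads, DNA-barcoded and mixed with a tag-only sample. The pools were incubated with 200 nmole of a 16-mer random double-stranded DNA library in Tris/NaCl/DTT/glycerol buffer (30 min, room temperature), washed and crosslinked with 0.1% formaldehyde. Proximity ligation with BsaI/T4 ligase ran for 1 h at 37 °C, before PCR amplification and sequencing on an Illumina NextSeq500. Binding signal is a hexamer's read frequency for a factor divided by its frequency for the tag-only sample.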

For a further assay, the target named is ETV5 (Homo sapiens, UniProt P41161 1-510). The note with it: protein: recombinant; tags: N-terminal GST; dsDNA, one strand shown. The procedure, abridged:
as §1

Another assay has as its target HSF1 (Homo sapiens, UniProt Q00613 1-529). The following applies: protein: recombinant; tags: N-terminal GST; chain copies: 3; dsDNA, one strand shown. The method in brief:
as §1

A further assay deals with T2, SPIC (Homo sapiens, UniProt Q8N5J4 1-248).
T2 sequence: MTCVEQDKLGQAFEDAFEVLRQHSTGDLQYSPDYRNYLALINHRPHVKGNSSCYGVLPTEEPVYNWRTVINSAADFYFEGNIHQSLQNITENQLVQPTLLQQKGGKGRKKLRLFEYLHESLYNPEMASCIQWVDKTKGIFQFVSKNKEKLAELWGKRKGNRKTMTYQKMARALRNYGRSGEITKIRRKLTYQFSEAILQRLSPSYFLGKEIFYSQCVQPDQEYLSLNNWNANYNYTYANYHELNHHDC
The note with it: protein: recombinant; tags: N-terminal GST; dsDNA, one strand shown. The method in brief:
as §1

In another assay the target is ELF4 (Homo sapiens, UniProt Q99607 1-663). The following applies: protein: recombinant; tags: N-terminal GST; dsDNA, one strand shown. The method in brief:
as §1

The next assay has as its target T3, ELK4 (Homo sapiens, UniProt P28324-2 1-405).
T3 sequence: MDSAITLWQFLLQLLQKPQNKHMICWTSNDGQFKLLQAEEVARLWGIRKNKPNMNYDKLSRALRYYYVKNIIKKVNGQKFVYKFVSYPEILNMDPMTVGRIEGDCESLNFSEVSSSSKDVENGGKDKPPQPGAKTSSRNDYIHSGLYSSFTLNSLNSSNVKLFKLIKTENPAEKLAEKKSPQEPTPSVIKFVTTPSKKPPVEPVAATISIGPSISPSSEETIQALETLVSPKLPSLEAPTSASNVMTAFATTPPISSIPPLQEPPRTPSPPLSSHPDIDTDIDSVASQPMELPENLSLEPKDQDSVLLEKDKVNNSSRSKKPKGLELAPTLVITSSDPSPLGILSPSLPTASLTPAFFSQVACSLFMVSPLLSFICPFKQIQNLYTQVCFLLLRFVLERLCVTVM
The note with it: protein: recombinant; tags: N-terminal GST; dsDNA, one strand shown. The procedure, abridged:
as §1

A further assay has as its target T4, ETV2 (Homo sapiens, UniProt O00321 1-342).
T4 sequence: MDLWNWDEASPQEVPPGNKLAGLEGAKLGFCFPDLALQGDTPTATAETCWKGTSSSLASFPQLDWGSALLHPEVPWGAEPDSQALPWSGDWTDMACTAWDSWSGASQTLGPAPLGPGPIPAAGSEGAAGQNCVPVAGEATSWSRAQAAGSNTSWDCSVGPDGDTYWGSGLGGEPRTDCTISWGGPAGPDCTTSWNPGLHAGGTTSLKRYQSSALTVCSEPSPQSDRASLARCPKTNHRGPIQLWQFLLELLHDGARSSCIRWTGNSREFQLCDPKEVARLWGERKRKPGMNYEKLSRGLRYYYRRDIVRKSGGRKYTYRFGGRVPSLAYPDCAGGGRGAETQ
The note with it: protein: recombinant; tags: N-terminal GST; dsDNA, one strand shown. The method in brief: as §1

The target in a further assay is T5, ELF3 (Homo sapiens, UniProt P78545 1-371).
T5 sequence: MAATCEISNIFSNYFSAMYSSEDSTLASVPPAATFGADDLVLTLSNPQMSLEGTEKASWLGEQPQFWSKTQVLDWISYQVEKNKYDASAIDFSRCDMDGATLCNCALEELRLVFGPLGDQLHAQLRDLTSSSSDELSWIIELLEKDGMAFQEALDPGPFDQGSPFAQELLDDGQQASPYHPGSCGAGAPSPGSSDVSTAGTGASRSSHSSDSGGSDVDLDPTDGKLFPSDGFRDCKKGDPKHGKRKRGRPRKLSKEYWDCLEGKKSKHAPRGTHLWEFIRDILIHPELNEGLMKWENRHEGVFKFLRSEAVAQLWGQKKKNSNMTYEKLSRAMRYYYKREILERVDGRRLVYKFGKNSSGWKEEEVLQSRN
The note with it: protein: recombinant; tags: N-terminal GST; dsDNA, one strand shown. The procedure, abridged: as §1

A further assay addresses CRX (Homo sapiens, UniProt O43186 1-299). The following applies: protein: recombinant; tags: N-terminal GST; dsDNA, one strand shown. The procedure, abridged:
as §1

Another assay concerns the target ETV1 (Homo sapiens, UniProt P50549 1-477). The note with it: protein: recombinant; tags: N-terminal GST; dsDNA, one strand shown. The method in brief:
as §1

Chain of ETV5 (P41161 whole entry): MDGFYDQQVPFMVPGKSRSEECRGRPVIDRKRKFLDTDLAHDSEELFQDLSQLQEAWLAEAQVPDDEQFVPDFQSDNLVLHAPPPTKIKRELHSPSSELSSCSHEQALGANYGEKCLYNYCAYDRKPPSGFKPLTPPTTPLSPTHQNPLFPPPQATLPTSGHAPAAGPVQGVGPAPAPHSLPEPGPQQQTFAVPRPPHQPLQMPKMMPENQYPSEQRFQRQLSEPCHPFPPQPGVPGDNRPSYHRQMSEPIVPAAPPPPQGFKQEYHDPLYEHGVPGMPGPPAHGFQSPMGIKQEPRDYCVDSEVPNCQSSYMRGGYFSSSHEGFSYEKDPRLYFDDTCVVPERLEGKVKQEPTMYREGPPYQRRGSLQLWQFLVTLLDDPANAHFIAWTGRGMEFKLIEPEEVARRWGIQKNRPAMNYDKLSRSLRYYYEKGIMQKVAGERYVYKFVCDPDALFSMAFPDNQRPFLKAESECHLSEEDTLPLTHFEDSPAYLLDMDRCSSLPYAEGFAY
Chain of HSF1 (Q00613 whole entry): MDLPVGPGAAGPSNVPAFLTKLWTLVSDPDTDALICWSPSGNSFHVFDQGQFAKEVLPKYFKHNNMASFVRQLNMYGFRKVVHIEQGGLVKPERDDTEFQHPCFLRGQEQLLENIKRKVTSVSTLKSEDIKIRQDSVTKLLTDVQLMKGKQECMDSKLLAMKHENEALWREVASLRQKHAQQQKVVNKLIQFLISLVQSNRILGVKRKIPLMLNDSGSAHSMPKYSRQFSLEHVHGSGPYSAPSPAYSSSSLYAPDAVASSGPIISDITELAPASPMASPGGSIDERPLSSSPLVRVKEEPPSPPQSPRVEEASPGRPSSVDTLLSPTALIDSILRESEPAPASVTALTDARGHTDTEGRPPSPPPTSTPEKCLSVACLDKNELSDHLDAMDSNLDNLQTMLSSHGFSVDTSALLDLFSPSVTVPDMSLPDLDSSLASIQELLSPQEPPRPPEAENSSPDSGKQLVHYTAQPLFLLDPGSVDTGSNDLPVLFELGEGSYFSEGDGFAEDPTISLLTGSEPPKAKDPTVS
Chain of CRX (O43186 whole entry): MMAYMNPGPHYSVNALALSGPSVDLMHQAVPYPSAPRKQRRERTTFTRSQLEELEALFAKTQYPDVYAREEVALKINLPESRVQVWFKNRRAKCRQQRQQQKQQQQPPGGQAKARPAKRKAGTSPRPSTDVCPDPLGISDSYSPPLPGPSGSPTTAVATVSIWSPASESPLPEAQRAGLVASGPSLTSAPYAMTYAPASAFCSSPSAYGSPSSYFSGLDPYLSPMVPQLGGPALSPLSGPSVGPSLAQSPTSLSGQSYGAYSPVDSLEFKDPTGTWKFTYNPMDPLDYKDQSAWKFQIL
Chain of ETV1 (P50549 whole entry): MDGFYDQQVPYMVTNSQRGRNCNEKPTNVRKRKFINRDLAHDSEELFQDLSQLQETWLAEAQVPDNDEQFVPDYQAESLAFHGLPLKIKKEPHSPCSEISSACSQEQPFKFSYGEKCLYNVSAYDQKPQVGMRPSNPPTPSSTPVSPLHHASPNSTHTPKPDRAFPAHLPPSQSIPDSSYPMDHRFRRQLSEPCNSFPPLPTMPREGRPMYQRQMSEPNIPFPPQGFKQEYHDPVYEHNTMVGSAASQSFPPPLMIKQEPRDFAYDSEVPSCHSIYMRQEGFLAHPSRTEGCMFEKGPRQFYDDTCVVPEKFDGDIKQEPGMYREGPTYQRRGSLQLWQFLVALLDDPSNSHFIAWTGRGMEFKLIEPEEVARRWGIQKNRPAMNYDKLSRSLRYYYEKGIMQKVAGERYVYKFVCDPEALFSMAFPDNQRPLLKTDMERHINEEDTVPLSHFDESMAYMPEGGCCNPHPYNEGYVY
Chain of ELF4 (Q99607 whole entry): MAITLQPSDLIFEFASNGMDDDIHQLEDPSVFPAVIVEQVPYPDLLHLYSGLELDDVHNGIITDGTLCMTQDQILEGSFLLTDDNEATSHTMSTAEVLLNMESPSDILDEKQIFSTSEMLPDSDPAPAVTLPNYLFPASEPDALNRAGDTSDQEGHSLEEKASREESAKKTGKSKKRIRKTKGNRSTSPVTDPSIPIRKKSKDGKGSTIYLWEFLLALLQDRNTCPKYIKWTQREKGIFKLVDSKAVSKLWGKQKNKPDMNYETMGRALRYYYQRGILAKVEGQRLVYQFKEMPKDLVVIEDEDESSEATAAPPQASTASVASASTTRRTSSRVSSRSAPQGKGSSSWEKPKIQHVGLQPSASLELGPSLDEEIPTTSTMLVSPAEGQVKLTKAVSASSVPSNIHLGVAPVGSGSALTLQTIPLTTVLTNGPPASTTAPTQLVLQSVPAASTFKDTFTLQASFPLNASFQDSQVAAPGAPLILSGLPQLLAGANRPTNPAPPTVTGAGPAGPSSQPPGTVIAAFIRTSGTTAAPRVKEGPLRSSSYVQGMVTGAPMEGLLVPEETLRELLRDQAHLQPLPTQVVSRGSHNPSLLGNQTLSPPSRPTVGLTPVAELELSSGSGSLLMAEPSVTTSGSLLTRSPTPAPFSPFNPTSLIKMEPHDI

Turning to ACTCTT, the binding signal in the assay with FEV was 1.18 fold enrichment (6-mer frequency, TF over GST control); with ETV5 it was 1.29 fold enrichment (6-mer frequency, TF over GST control); with HSF1, 1.12 fold enrichment (6-mer frequency, TF over GST control); with SPIC it was 1.3 fold enrichment (6-mer frequency, TF over GST control); in the assay with ELF4, 1.26 fold enrichment (6-mer frequency, TF over GST control); with ELK4, 1.35 fold enrichment (6-mer frequency, TF over GST control). Further, the binding signal is 1.31 fold enrichment (6-mer frequency, TF over GST control) with ETV2; 1.14 fold enrichment (6-mer frequency, TF over GST control) in the assay with ELF3; 1.19 fold enrichment (6-mer frequency, TF over GST control) with CRX; 1.33 fold enrichment (6-mer frequency, TF over GST control) in the assay with ETV1.
With GCTAAA, the binding signal with FEV was 1.05 fold enrichment (6-mer frequency, TF over GST control); with ETV5 it was 1.15 fold enrichment (6-mer frequency, TF over GST control); in the assay with HSF1, 1.17 fold enrichment (6-mer frequency, TF over GST control); in the assay with SPIC, 1.09 fold enrichment (6-mer frequency, TF over GST control); in the assay with ELF4, 1.06 fold enrichment (6-mer frequency, TF over GST control); with ELK4, 1.11 fold enrichment (6-mer frequency, TF over GST control). For the same sequence, the binding signal is 1.12 fold enrichment (6-mer frequency, TF over GST control) in the assay with ETV2; 1.07 fold enrichment (6-mer frequency, TF over GST control) with ELF3; 1.4 fold enrichment (6-mer frequency, TF over GST control) in the assay with CRX; 1.26 fold enrichment (6-mer frequency, TF over GST control) with ETV1.
As for CTGCTA, the binding signal with FEV was 1.47 fold enrichment (6-mer frequency, TF over GST control); with ETV5 it was 1.56 fold enrichment (6-mer frequency, TF over GST control); with HSF1 it was 1.37 fold enrichment (6-mer frequency, TF over GST control); with SPIC it was 1.5 fold enrichment (6-mer frequency, TF over GST control); with ELF4, 1.42 fold enrichment (6-mer frequency, TF over GST control); in the assay with ELK4, 1.68 fold enrichment (6-mer frequency, TF over GST control). Also, the binding signal was 1.49 fold enrichment (6-mer frequency, TF over GST control) with ETV2; 1.67 fold enrichment (6-mer frequency, TF over GST control) in the assay with ELF3; 1.36 fold enrichment (6-mer frequency, TF over GST control) with CRX; 1.64 fold enrichment (6-mer frequency, TF over GST control) in the assay with ETV1.
AACTCG: the binding signal with FEV is 1.32 fold enrichment (6-mer frequency, TF over GST control); in the assay with ETV5, 1.29 fold enrichment (6-mer frequency, TF over GST control); in the assay with HSF1, 1.4 fold enrichment (6-mer frequency, TF over GST control); with SPIC it was 1.58 fold enrichment (6-mer frequency, TF over GST control); in the assay with ELF4 it was 1.37 fold enrichment (6-mer frequency, TF over GST control); with ELK4, 1.29 fold enrichment (6-mer frequency, TF over GST control). The binding signal with ETV2 was 1.37 fold enrichment (6-mer frequency, TF over GST control); with ELF3, 1.29 fold enrichment (6-mer frequency, TF over GST control); with CRX it was 1.3 fold enrichment (6-mer frequency, TF over GST control); with ETV1, 1.3 fold enrichment (6-mer frequency, TF over GST control).
GCTCTA: the binding signal with FEV was 1.15 fold enrichment (6-mer frequency, TF over GST control); in the assay with ETV5, 1.21 fold enrichment (6-mer frequency, TF over GST control); with HSF1 it was 1.34 fold enrichment (6-mer frequency, TF over GST control); with SPIC, 1.26 fold enrichment (6-mer frequency, TF over GST control); with ELF4, 1.21 fold enrichment (6-mer frequency, TF over GST control); with ELK4, 1.07 fold enrichment (6-mer frequency, TF over GST control). The binding signal was 1.19 fold enrichment (6-mer frequency, TF over GST control) with ETV2; 1.28 fold enrichment (6-mer frequency, TF over GST control) with ELF3; 1.36 fold enrichment (6-mer frequency, TF over GST control) with CRX; 1.11 fold enrichment (6-mer frequency, TF over GST control) with ETV1.
For the sequence TTTGAA, the binding signal in the assay with FEV was 1.13 fold enrichment (6-mer frequency, TF over GST control); with ETV5, 1.26 fold enrichment (6-mer frequency, TF over GST control); with HSF1, 1.24 fold enrichment (6-mer frequency, TF over GST control); with SPIC, 1.24 fold enrichment (6-mer frequency, TF over GST control); with ELF4 it was 1.32 fold enrichment (6-mer frequency, TF over GST control); with ELK4, 1.34 fold enrichment (6-mer frequency, TF over GST control). Also, the binding signal is 1.38 fold enrichment (6-mer frequency, TF over GST control) in the assay with ETV2; 1.3 fold enrichment (6-mer frequency, TF over GST control) in the assay with ELF3; 1.28 fold enrichment (6-mer frequency, TF over GST control) in the assay with CRX; 1.19 fold enrichment (6-mer frequency, TF over GST control) with ETV1.
AGTATT: the binding signal was 1.14 fold enrichment (6-mer frequency, TF over GST control) with FEV; 1.2 fold enrichment (6-mer frequency, TF over GST control) with ETV5; 1.35 fold enrichment (6-mer frequency, TF over GST control) with HSF1; 1.22 fold enrichment (6-mer frequency, TF over GST control) in the assay with SPIC; 1.16 fold enrichment (6-mer frequency, TF over GST control) with ELF4; 1.17 fold enrichment (6-mer frequency, TF over GST control) with ELK4. In addition, the binding signal in the assay with ETV2 was 1.07 fold enrichment (6-mer frequency, TF over GST control); with ELF3, 1.17 fold enrichment (6-mer frequency, TF over GST control); with CRX, 1.57 fold enrichment (6-mer frequency, TF over GST control); in the assay with ETV1, 1.19 fold enrichment (6-mer frequency, TF over GST control).
TTCGCC: the binding signal is 1.19 fold enrichment (6-mer frequency, TF over GST control) with FEV; 1.13 fold enrichment (6-mer frequency, TF over GST control) in the assay with ETV5; 1.14 fold enrichment (6-mer frequency, TF over GST control) with HSF1; 1.32 fold enrichment (6-mer frequency, TF over GST control) with SPIC; 1.05 fold enrichment (6-mer frequency, TF over GST control) in the assay with ELF4; 1.08 fold enrichment (6-mer frequency, TF over GST control) with ELK4. In addition, the binding signal is 1.1 fold enrichment (6-mer frequency, TF over GST control) in the assay with ETV2; 1.08 fold enrichment (6-mer frequency, TF over GST control) with ELF3; 1 fold enrichment (6-mer frequency, TF over GST control) with CRX; 1.13 fold enrichment (6-mer frequency, TF over GST control) in the assay with ETV1.
